HT1080 IDH1KD tx: kills HT-1080 cells with IDH1 knockdown; HT-1080 IDH1 knockdown viability, ATP luminescence, 48 h; Potency, µM (titrated, usually from 46.1 µM), without a hit: top-dose activity, negative = toxicity, usual class: cytotoxic; 2% of 360,000 active;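 further: potency means the concentration at half of the fitted maximal effect; 0% = DMSO wells and -100% = cell-free medium wells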
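Viability of IDH1-knockdown HT-1080 fibrosarcoma cells was assessed by CellTiter-Glo after 48 h at 37 °C with titrated compound; concentration-effect curves were classified by fit quality and response size.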
ELG1 DNA repair: inhibitors of ELG1-dependent DNA repair in HEK293T cells; HEK293T ELG1-luciferase reporter, luminescence, 16 h; DNA damage induced by 5-fluorouridine; Potency, µM (titrated, usually from 46.1 µM), for inactives: top-dose activity change, negative = inhibition, usual class: inhibitors; 2.3% of 330,000 active; AID 504467; further: potency means the concentration at half of the fitted maximal effect; nearly all actives have a fitted effect of over 55% in size
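Reporter activity after DNA damage by 5-fluorouridine is monitored. Compound-treated cells incubate 16 hr at 37 °C, then ONE-Glo is added for 30 min before luminescence reading.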
TDP1 cell noCPT: qHTS for Inhibitors of human tyrosyl-DNA phosphodiesterase 1 (TDP1): qHTS in cells in absence of CPT | Potency, µM (top dose mostly 46.2 µM), for inactives: at the top dose activity change, negative = growth inhibition, usual class: inhibitors | 15% of 420,000 active | AID 686978, 2013 | DT40 Tdp1-/- hTDP1 cells, no CPT, ATP luminescence, 48 h; further: potency means the concentration at half of the fitted maximal effect; nearly all actives have a fitted effect of over 55% in size
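Growth of hTDP1-complemented DT40 Tdp1-knockout cells is measured by ATP luminescence after at least 48 hr compound exposure at 37 °C, with DMSO substituting for the 20 nM CPT used in the parallel screen.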
DT40 TDP1 CPT: growth inhibition of DT40 Tdp1-/-;hTDP1 cells with camptothecin (screen for TDP1 inhibitors). Potency, µM (titrated, usually from 46.2 µM), for the others: at the highest dose activity change, negative = growth inhibition, most hits filed as inhibitors. AID 686979. chicken DT40 Tdp1-/-;hTDP1 cells + 20 nM CPT, ATP luminescence, 48 h. 12% of 420,000 active; further: potency means the concentration at half of the fitted maximal effect; nearly all actives have a fitted effect of over 55% in size
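Chicken DT40 Tdp1-/- cells stably complemented with human TDP1 were seeded at 400 cells/well in medium containing 20 nM camptothecin, exposed to pin-transferred compounds, and grown at 37 °C for at least 48 hr. Viability was read as ATP luminescence.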
HT1080NT lethal: kills 2HG-producing HT-1080-NT fibrosarcoma cells; AID 686970; HT-1080-NT fibrosarcoma viability, CellTiter-Glo ATP luminescence, 48 h; 1.6% of 360,000 active; Potency, µM (highest dose often 46.1 µM), for inactives: at the highest dose activity, negative = less viability, hits mostly cytotoxic;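 further: NT is the 2HG producing partner of a matched IDH1 knockdown line; potency means the concentration at half of the fitted maximal effect; 0% = DMSO-treated cells and -100% = media-only wells without cells; nearly all actives have a fitted effect of over 55% in size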
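HT-1080-NT; 750 cells/well; 5% FBS RPMI; 48 h compound, 37 degrees C; CellTiter-Glo luminescence; curve fitting and curve-class assignment.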
IL-1B inflam inh: inhibitors of inflammasome signaling (IL-1 beta secretion); 4.7% of 360,000 active; AID 743279; activity change, % at 57.5 µM; THP-1 LPS/ATP IL-1B secretion, AlphaLISA, 16 h; hits give low values; in the data active means activity change below about -50%; inconclusive means mostly about -30% to -49%
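THP-1 cells pretreated 1 hr with compounds (up to 57.5 uM final), then stimulated with LPS (250 ng/mL final) plus ATP (1.25 mM final); secreted IL-1B measured by AlphaLISA after 16 hr, decreased signal indicating inhibition.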
* marks the source's active call; other numbers are inactive results; ? = inconclusive; . = no result given; [ ] = remark or other dose. Rows were chosen to be rich in hits. Some 19% of all compounds tested hit in one or more screens of this group. Unless noted, the call rests on the fitted dose curve; in most records, active means well fitted curve in the direction sought with a large enough effect; inconclusive means small, poorly fitted or top-dose-only effect, or another doubt; inactive means no such curve, though single readings can be large; an effect the other way counts as inactive or inconclusive. Unless noted, on the % scale 0 is the no-effect control and ±100 the full control effect.

SMILES | HT1080 IDH1KD tx | ELG1 DNA repair | TDP1 cell noCPT | DT40 TDP1 CPT | HT1080NT lethal | IL-1B inflam inh
COc1cccc(N2CCN(S(=O)(=O)c3cn(C)c(C)n3)CC2)c1 | . | . | -3% | -7% | . | .
O=C1Nc2cc(C(=O)NCCCN3CCCC3)ccc2S/C1=C/c1ccccc1F | 4% | 4% | ? | 18µM* | 8% | ?
Cc1ccc(NS(=O)(=O)c2ccc(-c3cc(C)no3)cc2)c(C)c1 | . | . | 5.8µM* | 4.6µM* | . | .
CCc1ccc2nc(N=C(N)N)nc(C)c2c1 | ? | -5% | 7.3µM* | 10µM* | ? | -91*
Cc1cc(C(=O)OCC(=O)c2cccs2)ccc1[N+](=O)[O-] | 9% | 5% | -14% | -17% | 8% | 3
Cc1ccnc(NC(=O)C(Cc2ccccc2)NC(=O)c2ccccc2)c1 (centres undefined) | -12% | -5% | 16µM* | ? | -10% | -30
Cc1c(C(=O)N2CCCC(C)(C(=O)NS(=O)(=O)C3CC3)C2)oc2ccccc12 (centres undefined) | 19% | . | 4.1µM* | ? | 20% | 24
O=C(CCCc1nc(-c2ccc(Cl)cc2)no1)N1CCOCC1 | -23% | -27% | 16µM* | 23µM* | -19% | 11
CSc1nc(-c2ccc(C)cc2)[nH]c1S(=O)(=O)c1ccccc1 | 23µM* | ? | -23% | -11% | -18% | -4
Cc1ccc(N(Cc2cc3ccc(C)cc3[nH]c2=O)C(=O)c2ccco2)c(C)c1 | 12% | ? | 23µM* | ? | 0% | ?
CCNc1nnc(SCC(=O)N2c3ccccc3NC(=O)CC2C)s1 (centres undefined) | -2% | 4% | -12% | 3% | -3% | 18
CCOC(=O)CNc1nc(Cl)nc(Nc2ccc(Cl)cc2)n1 | -1% | 10% | 15% | 3% | 1% | 3
CCC1(C2CCN(C(=O)c3csc(C(C)=O)c3)CC2)NC(=O)N(CCc2scnc2C)C1=O (centres undefined) | . | . | -14% | 12%[9.04 µM] | . | .
Cc1cc(C(=O)C(=O)N(C)C)c(C)n1-c1ccc(Cl)cc1 | -2% | 3% | 18µM* | ? | 0% | 9
Cc1cn(CC(=O)NCCN2CCOCC2)c(=O)[nH]c1=O | 5% | . | 0% | -1% | 9% | 34
O=C(CSc1nnc(CNC(=O)c2ccco2)o1)c1ccc(Cl)cc1 | 11% | 9% | ? | -21% | 7% | -106*
Cc1cccc(NC(=O)COC(=O)c2c(-c3ccccc3)noc2C)c1 | -8% | . | ? | ? | -7% | 0
c1ccc2c(N3CCCC3)nc(-c3ccncc3)nc2c1 | -4% | ? | 18µM* | ? | -2% | -80*
CC1CCCN(c2ncnc3c2nnn3C)C1 (centres undefined) | . | . | -17% | -13% | . | .
Cc1ccc(C(=O)Nc2nc(C)c(C(=O)Nc3ccc4c(c3)CCC4)s2)cc1 | 4.1µM* | ? | 1.3µM* | 1.3µM* | 2.3µM* | 79
COc1ccc2c(c1)/C(=C\c1cccc(/C=C3/C(=O)Nc4ccc(OC)cc43)n1)C(=O)N2 | 3.3µM* | . | 1.8µM* | 1.6µM* | 2.9µM* | -107*
CCc1nnc(NC(=O)[C@@H](NC(=O)c2cc(OC)cc(OC)c2)C(C)C)s1 | -4% | -5% | 1% | -7% | -3% | 15
